D1 antagonist: antagonists of human D1 dopamine receptor; HEK293 TREx D1 cells, calcium flux, dopamine EC80; active compounds read low; activity change, negative = inhibition, % at 10 µM; 360,000 tested, 3.2% active; AID 504652; in the data active means activity change below about -30%; further: on the % scale 0 is the no-effect control and ±100 the full control effect
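Calcium flux readout: force-coupled, inducible Hek293 Trex D1 line, cells induced overnight at 30 C with tetracycline, dye-loaded 30–90 min at RT. Antagonism scored against EC80 dopamine challenge given 180 s after compound.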
D1 agonist: human D1 receptor agonism | HEK293 T-REx D1 cells, calcium flux, agonist mode | activation, % at 2 µM | 360,000 tested, 1% active | AID 504660; in the data active means activation above about 30%; further: 0% is about no effect
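Agonism was scored from calcium flux recorded over 180 s (1 read/s) after pintool compound addition, following a 10-cycle baseline. Cells were inducible force-coupled HEK293 TREx D1, plated overnight at 30 C and loaded with no-wash calcium dye.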
TRPV1 ag: activates the human vanilloid receptor TRPV1. activation, % at 8.33 µM. Q8NER1. TRPV1-expressing cells, Fluo-8 calcium influx, agonist mode. 320,000 tested, 0.19% active; in the data active means activation above about 80%; inconclusive means between about 30% and that limit; further: 0% is about no effect
Target sequence (Q8NER1 whole entry, looked up): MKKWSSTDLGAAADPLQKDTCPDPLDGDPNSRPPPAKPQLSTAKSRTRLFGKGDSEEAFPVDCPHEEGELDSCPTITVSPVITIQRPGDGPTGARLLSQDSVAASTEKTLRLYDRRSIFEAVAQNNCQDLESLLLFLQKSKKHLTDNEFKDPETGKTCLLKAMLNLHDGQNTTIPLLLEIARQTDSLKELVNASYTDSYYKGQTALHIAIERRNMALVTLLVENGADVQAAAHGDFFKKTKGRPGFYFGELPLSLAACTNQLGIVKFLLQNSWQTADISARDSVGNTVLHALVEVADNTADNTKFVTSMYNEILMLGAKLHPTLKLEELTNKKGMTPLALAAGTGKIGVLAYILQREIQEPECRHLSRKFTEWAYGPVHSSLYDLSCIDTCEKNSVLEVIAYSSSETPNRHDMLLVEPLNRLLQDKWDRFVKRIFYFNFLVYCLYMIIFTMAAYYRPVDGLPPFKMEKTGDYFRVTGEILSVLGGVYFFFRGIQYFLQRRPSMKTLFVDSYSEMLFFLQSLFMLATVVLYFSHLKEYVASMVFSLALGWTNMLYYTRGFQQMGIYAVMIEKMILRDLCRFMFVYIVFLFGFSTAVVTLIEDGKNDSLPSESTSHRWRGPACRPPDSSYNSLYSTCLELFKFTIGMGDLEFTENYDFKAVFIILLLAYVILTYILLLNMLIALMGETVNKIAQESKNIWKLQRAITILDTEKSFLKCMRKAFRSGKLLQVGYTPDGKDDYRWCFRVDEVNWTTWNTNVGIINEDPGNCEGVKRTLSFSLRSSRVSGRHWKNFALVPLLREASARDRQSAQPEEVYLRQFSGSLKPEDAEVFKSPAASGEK
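Cells expressing TRPV1 were dye-loaded with Fluo-8 and read kinetically: 10 s baseline, 3 min after compound (agonist portion), then 2 min after EC20 capsaicin (allosteric enhancer portion). Calcium-bound dye fluorescence at 480/520 nm.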
D1 potentiator: human D1 dopamine receptor positive modulation; HEK293 TREx D1 cells, calcium flux, dopamine EC20 potentiation; P21728; 360,000 tested, 0.036% active; AID 504651; potentiation, % at 10 µM; in the data active means potentiation above about 30%; further: 0% is about no effect
TRPV1 PAM: potentiators of human vanilloid receptor 1 (TRPV1); Q8NER1; TRPV1-expressing cells, Fluo-8 calcium influx, capsaicin EC20 potentiation; potentiation, % at 8.33 µM; 320,000 tested, 0.02% active; in the data active means potentiation above about 80%; inconclusive means between about 30% and that limit; further: 0% is about no effect
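Cells expressing TRPV1 were dye-loaded with Fluo-8 and read kinetically: 10 s baseline, 3 min after compound (agonist portion), then 2 min after EC20 capsaicin (allosteric enhancer portion). Calcium-bound dye fluorescence at 480/520 nm.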
* = called active by the depositor. Rows were chosen to be rich in hits. Some 4.2% of all compounds tested hit in one or more screens of this group.

Results for COc1ccc(N2CCN(c3oc(COc4ccccc4)nc3C#N)CC2)cc1 ?
D1 antagonist: -5; D1 agonist: -2; TRPV1 ag: 2; D1 potentiator: -4; TRPV1 PAM: 7

Results for COP(=O)(OC)C(Nc1ccc([N+](=O)[O-])cc1)c1ccccc1 (stereo not given) ?
D1 antagonist: 0; D1 agonist: 2; TRPV1 ag: -2; D1 potentiator: -1; TRPV1 PAM: 3

Results for N#CCc1ccc(NS(=O)(=O)c2ccc(C3CCCCC3)cc2)cc1 ?
D1 antagonist: -7; D1 agonist: 28; TRPV1 ag: 7; D1 potentiator: -6; TRPV1 PAM: -9

What do the screens show for `CC(C)c1ccc(/C=C(\C#N)c2nc(-c3ccc(O)cc3)cs2)cc1`?
D1 antagonist: -18; D1 agonist: 13; D1 potentiator: -1

Results for COc1ccc(NC(=O)CCCNS(=O)(=O)c2cccs2)cc1 ?
D1 antagonist: -9; D1 agonist: 4; TRPV1 ag: 4; D1 potentiator: 0; TRPV1 PAM: -11

How did O=C(c1ccccc1)c1ccc(OCCOCCN2CCN(Cc3ccccc3)CC2)cc1 do in these assays?
D1 antagonist: -33*; D1 agonist: 29; TRPV1 ag: 4; D1 potentiator: -10; TRPV1 PAM: -1

What do the screens show for `Nc1nonc1-n1nnc(C(=O)N/N=C/c2ccncc2)c1CSc1ccccc1`?
D1 antagonist: -47*; D1 agonist: 18; TRPV1 ag: 1; D1 potentiator: -4; TRPV1 PAM: -3

Results for O=[N+]([O-])c1ccc(C(=S)N2CCN(c3ccc(F)cc3)CC2)cc1 ?
D1 antagonist: -33*; D1 agonist: 0; TRPV1 ag: 0; D1 potentiator: 4; TRPV1 PAM: -4

Results for COc1ccc(CN(C)C(=O)c2cccc(S(=O)(=O)N3CCN(c4ccccc4)CC3)c2)c(OC)c1OC ?
D1 antagonist: -33*; D1 agonist: 0; TRPV1 ag: -3; D1 potentiator: -9; TRPV1 PAM: inconclusive

What do the screens show for `O=C(NCc1cccs1)C1CCCN(c2nc3ccccc3o2)C1` (stereo not given)?
D1 antagonist: -46*; D1 agonist: 1; TRPV1 ag: inconclusive; D1 potentiator: -4; TRPV1 PAM: -13

How did Cc1ccn(-c2n[nH]c(C)c2[N+](=O)[O-])n1 do in these assays?
D1 antagonist: 4; D1 agonist: 8; TRPV1 ag: 1; D1 potentiator: 20; TRPV1 PAM: 1

What do the screens show for `O=C(CSc1cn(CC(=O)N2CCCC2)c2ccccc12)Nc1ccccc1C(F)(F)F`?
D1 antagonist: -44*; D1 agonist: 0; D1 potentiator: -7

How did CCCOc1ccc(C(=O)Nc2ccc(Cl)cn2)cc1 do in these assays?
D1 antagonist: -50*; D1 agonist: 0; TRPV1 ag: inconclusive; D1 potentiator: -4; TRPV1 PAM: 11

How did COc1cc(/C=N/NS(=O)(=O)c2ccc3ccccc3c2)ccc1OCc1ccc(C(=O)O)cc1 do in these assays?
D1 antagonist: -30*; D1 agonist: 2; D1 potentiator: -16

How did Cc1cc(C)c(NC(=O)C2=COCCO2)c(C)c1 do in these assays?
D1 antagonist: -33*; D1 agonist: 0; TRPV1 ag: -1; D1 potentiator: -7; TRPV1 PAM: -8

What do the screens show for `CCC1CCCCN1C(=O)c1cc(COc2ccc3ncccc3c2)on1` (stereo not given)?
D1 antagonist: -42*; D1 agonist: 12; TRPV1 ag: 18; D1 potentiator: -4; TRPV1 PAM: -15

What do the screens show for `O=C(Cn1c(NCCO)nc2ccccc21)N1CCN(Cc2ccccc2)CC1`?
D1 antagonist: -41*; D1 agonist: 1; TRPV1 ag: 1; D1 potentiator: -1; TRPV1 PAM: -5

How did CCCCCCCN1C(Nc2ccccc2)=NC[C@@H]1Cc1ccccc1 do in these assays?
D1 antagonist: -3; D1 agonist: 22; TRPV1 ag: -1; D1 potentiator: -7; TRPV1 PAM: -8

What do the screens show for `CCOC(=O)C1=C(CC)OC(N)=C(C#N)C1c1ccc(OC)c(OC)c1OC` (stereo not given)?
D1 antagonist: -32*; D1 agonist: 0; TRPV1 ag: 5; D1 potentiator: -6; TRPV1 PAM: -18

Results for O=[N+]([O-])c1ccc(CSc2ccccn2)cc1 ?
D1 antagonist: -4; D1 agonist: 1; TRPV1 ag: -1; D1 potentiator: -1; TRPV1 PAM: 2

Results for Cc1ccccc1OC(=O)CSc1nnc(-c2ccc(F)cc2)o1 ?
D1 antagonist: 13; D1 agonist: 4; D1 potentiator: -2

Results for COc1cccc(CNC(=O)c2cnc3sc(N4CCCC4)nn3c2=O)c1OC ?
D1 antagonist: -14; D1 agonist: 0; D1 potentiator: -5

What do the screens show for `O=[N+]([O-])c1ccccc1OCCN1CCOCC1`?
D1 antagonist: 6; D1 agonist: 4; TRPV1 ag: -2; D1 potentiator: -4; TRPV1 PAM: 3

Results for CCOc1ccc(C(=O)NC(C)CCc2ccccc2)cc1 (stereo not given) ?
D1 antagonist: -25; D1 agonist: 7; TRPV1 ag: 28; D1 potentiator: -2; TRPV1 PAM: -6

What do the screens show for `O=C(CN1C(=O)COc2ccc(S(=O)(=O)N3CCOCC3)cc21)N1CCN(c2ccccc2F)CC1`?
D1 antagonist: -8; D1 agonist: 2; D1 potentiator: -5

What do the screens show for `CCCC(C)C(=O)Nc1ncc(S(=O)(=O)c2ccc([N+](=O)[O-])cc2)s1` (stereo not given)?
D1 antagonist: -68*; D1 agonist: 59*; TRPV1 ag: 0; D1 potentiator: 6; TRPV1 PAM: -6

Results for Cc1ccc(C(=O)c2oc3ccccc3c2NC(=O)C(C)Oc2ccccc2Cl)cc1 (stereo not given) ?
D1 antagonist: 0; D1 agonist: 2; D1 potentiator: 0

What do the screens show for `O=C(Nc1ccc(F)cc1F)c1cc2nc3c(c(C(F)(F)F)n2n1)CCCC3`?
D1 antagonist: -33*; D1 agonist: 0; TRPV1 ag: -4; D1 potentiator: -4; TRPV1 PAM: 15

What do the screens show for `COc1cccc(NC(=O)c2nnn(Cc3cccc(C(F)(F)F)c3)c2N)c1`?
D1 antagonist: -7; D1 agonist: 63*; D1 potentiator: -4

How did Cn1c(=O)c2cc(S(=O)(=O)NC(Cc3ccccc3)C(=O)NCC3CCCO3)ccc2n(C)c1=O (stereo not given) do in these assays?
D1 antagonist: -39*; D1 agonist: -3; TRPV1 ag: -3; D1 potentiator: -6; TRPV1 PAM: 3

Results for CCCCc1ccc(Nc2cc(C)nc(-n3nc(C)cc3C)n2)cc1 ?
D1 antagonist: -2; D1 agonist: 0; D1 potentiator: 3

What do the screens show for `Cc1cccc(CNS(=O)(=O)c2ccc(-c3coc(C)n3)cc2)c1`?
D1 antagonist: -16; D1 agonist: 2; D1 potentiator: -5

Results for COc1ccc2c(c1)c1c(c(=O)n(-c3ccccc3C)c(=O)n1Cc1cccc(C(F)(F)F)c1)n2C ?
D1 antagonist: -5; D1 agonist: 3; D1 potentiator: 0

Bioassay records as filed in PubChem BioAssay.
